# Screens as filed in PubChem.
# An excerpt weighted towards active compounds, which were near 6.9% of everything screened.
# Giardia killer – kills Giardia lamblia. Giardia lamblia trophozoite viability. activity change, % at 7.66 µM, hits read low. 0.15% of 340,000 active. AID 540267; in the data active = activity change below about -80%; inconclusive = between about -30% and that limit;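 note: parasites exposed to compound for two days anaerobically before the ATP read; % is set by controls: 0 for no effect and ±100 for the full control effect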
#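 Media and compound were dispensed first, then trophozoites at 100 cells/well; plates sat 48 hrs at 37 deg C without oxygen before ATP luminescence reagent was added and read after 15-30 min at room temperature.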
# MCF10A rerep – induces DNA re-replication in MCF 10a normal breast cells; MCF 10A DNA re-replication, Hoechst nuclear intensity, 48 h; 2.9% of 350,000 active; Potency, µM (titrated, usually from 46.1 µM), for inactives: at the top dose activity, positive = re-replication, usual class: activators; note: potency is the fitted concentration of half-maximal effect; % of control where 0% means no effect; nearly all actives have a fitted effect of over 50% in size
# ASM inhibitor – human S-ASM enzyme inhibition; P17405; placental ASM, HMU-PC fluorogenic substrate, 60 min; Potency, µM (titrated, usually from 57.5 µM), inactives show top-dose activity change, negative = inhibition, most hits filed as inhibitors; 0.006% of 340,000 active; note: potency is the fitted concentration of half-maximal effect
# Target sequence (P17405 47-631 limits assumed): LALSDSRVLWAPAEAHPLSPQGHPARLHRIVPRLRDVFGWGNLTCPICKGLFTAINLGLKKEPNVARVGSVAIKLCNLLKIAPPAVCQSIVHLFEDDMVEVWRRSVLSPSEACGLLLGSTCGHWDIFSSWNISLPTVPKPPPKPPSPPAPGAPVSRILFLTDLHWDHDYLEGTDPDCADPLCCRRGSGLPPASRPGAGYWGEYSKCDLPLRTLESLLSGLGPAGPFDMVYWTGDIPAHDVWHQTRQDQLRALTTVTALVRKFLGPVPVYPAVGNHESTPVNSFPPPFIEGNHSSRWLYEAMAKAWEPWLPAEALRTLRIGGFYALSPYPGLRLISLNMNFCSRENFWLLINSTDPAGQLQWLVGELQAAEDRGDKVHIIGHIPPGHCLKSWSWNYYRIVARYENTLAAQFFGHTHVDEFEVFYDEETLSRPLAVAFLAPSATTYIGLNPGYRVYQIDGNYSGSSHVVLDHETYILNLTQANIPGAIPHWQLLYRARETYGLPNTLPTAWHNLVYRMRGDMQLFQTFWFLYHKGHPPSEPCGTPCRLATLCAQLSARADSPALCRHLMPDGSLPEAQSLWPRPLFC
#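 HMU-PC0 cleavage (9 uM final) by human placental ASM, 60 min at 37 °C following 10 min compound exposure at RT; stopped at pH 10, fluorescence Ex 386/Em 447 nm.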
# KB-3-1 tox – KB-3-1 parental cell cytotoxicity. KB-3-1 viability, CellTiter-Glo ATP luminescence, 72 h. Potency, µM (series often up to 46.1 µM), usual class: cytotoxic. 1.4% of 400,000 active. AID 1347075; note: potency is the fitted concentration of half-maximal effect; % is set by controls: 0 for no effect and ±100 for the full control effect; nearly all actives have a fitted effect of over 60% in size
#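 Luminescent ATP read-out (CellTiter-Glo) measures survival of drug-naive KB-3-1 cells after 72 h compound exposure at 37 °C. Titration series was screened from lowest to highest concentration, with DMSO vehicle plates as background controls.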
# SW480 rereplic – inducers of DNA re-replication in SW480 colon cancer cells. SW480 DNA re-replication, Hoechst DNA content imaging, 48 h. Potency, µM (doses to about 46.1 µM), without a hit: at the highest dose re-replication activation, usual class: activators. 1.8% of 340,000 active; note: potency is the fitted concentration of half-maximal effect; % of control where 0% means no effect; nearly all actives have a fitted effect of over 55% in size
#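 Per well, 250 cells were exposed to pinned compound for 48 hr. Nuclear DNA was visualised with Hoechst (40 min, 37 C) and total object intensity recorded by fluorescence scanning.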
# KB-V1 MDR tox – KB-V1 MDR subline cytotoxicity; KB-V1 MDR cells viability, CellTiter-Glo, 72 h; Potency, µM (highest dose often 46.1 µM), usual class: cytotoxic; AID 1347076; 3.4% of 400,000 active; note: potency is the fitted concentration of half-maximal effect; % is set by controls: 0 for no effect and ±100 for the full control effect; nearly all actives have a fitted effect of over 60% in size
#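 Cytotoxicity toward P-gp-expressing KB-V1 cells was determined as loss of CellTiter-Glo luminescence after 72 h at 37 degrees C. Compounds were tested in quantitative HTS format across a concentration range, with curves fitted to normalized data.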
# * marks the source's active call; other numbers are inactive results; i = inactive; u = inconclusive; x = no result shown; ! = repeats disagree; [ ] = another dose, or the depositor's remark. Unless noted, calls come from the whole dose curve; as a rule, active = well fitted curve in the direction sought with a large enough effect; inconclusive = small, poorly fitted or top-dose-only effect, or another doubt; inactive = no such curve, though single readings can be large; an effect the other way counts as inactive or inconclusive.
SMILES,Giardia killer,MCF10A rerep,ASM inhibitor,KB-3-1 tox,SW480 rereplic,KB-V1 MDR tox
Cc1ccc(C(C)C)c(OCC(=O)Nn2c(C)nc3ccccc3c2=O)c1,25.7,-5.7%,-21.8%,i,0.9%,i
CC(C)C(NC(=O)c1ccc(Cl)cc1)C(=O)NC1=NCCS1 (configuration not stated),12.2,4.2%,5.0%,i,-6.6%,20.6µM*
O=c1c2[nH]c3ccccc3c2ncn1CCC1=CCCCC1,14.5,7.0%,0.6%,i,0.1%,i
CC(=O)N1N=C(c2ccccc2O)CC1c1cccs1 (configuration not stated),u,u,144.9%,i,-0.8%,i
CCn1c2ccccc2c2cc(NC(=O)CSc3nnc(-c4cccc(C)c4)o3)ccc21,-2.9,u,-6.1%,23.1µM*,u,u
O=C(/C=C/c1cccc(F)c1)NNC(=O)c1ccncc1,-19.8,4.7%,-1.4%,u,0.5%,8.2µM*
S=C(NCCCc1cnc[nH]1)NCCCN(Cc1ccc(Cl)cc1)c1ccc(-c2ccccc2)cn1,-3.2,x,x,u,x,i
CN(CC(=O)Nc1cc(Cl)cc(Cl)c1)Cc1cccs1,2.5,u,1.2%,i,u,i
COc1ccc(/C=C2/CSC/C(=C/c3ccc(OC)c(OC)c3)C2=O)cc1OC,-21.5,u,-4.1%,4.61µM*,2.91µM*,1.46µM*
COc1ccc(-c2oc(NC(=O)CSc3nncn3C)c(C#N)c2-c2ccc(OC)cc2)cc1,2.0,13µM*,-9.4%,u,2.4%,i
CN(C)c1ccc(/C=C(\C#N)c2ccccn2)cc1,-98.4*,10.4%,-2.2%,u,15.8%,u
CCn1c(=S)[nH]c2scc(-c3cccs3)c2c1=O,27.8,u,-2.1%,u,158.1%,i
CN(C)c1ccc(C=O)cc1Cl,x,x,x,i,x,i
O=C1C(=O)N(C2CCN(C(=O)c3ccccc3F)CC2)CCN1Cc1ccc(F)cc1,x,x,x,i,x,u
Nc1cc(N)nc(SCc2ccccc2)n1,-0.6,-1.2%,9.1%,i,0.9%,i
O=C(c1cc(COc2ccc(F)cc2Cl)on1)N1CCSCC1,-9.2,1.7%,1.0%,i,13.7%,i
Cc1ccc(C)c(-c2nn(CC(=O)Nc3cc(F)ccc3F)c(=O)c3c2CCCC3)c1,x,x,x,i,x,i
COc1ccc(/C=C2\N=C(C(C)(C)C)OC2=O)c(OC)c1,12.4,23.1µM*,-6.7%,i,-0.9%,i
CCN(CC)C(=O)CSc1nnc2c3ccccc3n(C)c2n1,-11.6,0.4%,1.1%,i,-4.3%,i
Cc1ccccc1Nc1nc(N)nc(COC(=O)c2cccc(S(=O)(=O)N(C)C)c2)n1,27.2,u,0.2%,i,1.6%,18.4µM*
O=C(Nc1ccc(Br)cc1)C1CCN(C(=O)c2ccco2)CC1,3.6,3.4%,5.7%,i,2.9%,20.6µM*
CCOc1ccccc1N1CCN(C2=C(NS(=O)(=O)c3cccs3)C(=O)c3ccccc3C2=O)CC1,3.7,23.1µM*,-13.6%,u,24.1%,u
COc1ccc(Nc2c(-c3ccc(C)o3)nc3cc(C)ccn23)cc1,x,x,x,23.1µM*,x,i
CNC(=O)c1cc2c(=O)n3cc(C)ccc3nc2n(C(C)C)c1=N,-21.4,7.08µM*,i,i,u,i
Cc1ccc(C(C)C)c(OCC(=O)Nn2c(=O)[nH]c3ccccc3c2=O)c1,-0.5,-0.5%,u,i,-2.2%,20.6µM*
SMILES,Giardia killer,MCF10A rerep,ASM inhibitor,KB-3-1 tox,SW480 rereplic,KB-V1 MDR tox
O=C(O)C1(c2ccccc2)CCN(S(=O)(=O)c2ccccc2)CC1,-5.2,3.8%,0.0%,i,-3.2%,i
Cc1ccc(Cl)cc1N1CCN(CCCNC(=O)Cn2ncc3c([nH]c4ccccc43)c2=O)CC1,x,x,x,i,x,i
CCn1c(SCC(=O)Nc2oc(-c3ccccc3)c(-c3ccccc3)c2C#N)nnc1-c1ccncc1,25.8,23.1µM*,-21.1%,i,9.3%,i
COc1cc(C(C(=O)NC(C)(C)C)N(Cc2ccccc2)C(=O)c2cnccn2)cc(OC)c1OC (configuration not stated),-0.7,u,-0.5%,i,u,i
CCOC(=O)c1c(Nc2ccc(C)cc2)nnc(-c2ccccc2)c1-c1ccccc1,x,x,x,i,x,23.1µM*
Cc1cc(Br)ccc1OCCn1ccnc1,4.1,9.2%,4.5%,i,1.7%,16.4µM*
Cc1ccccc1OC(C)C(=O)Nc1ccc(S(=O)(=O)N2CCCC2)cc1 (configuration not stated),2.3,u,-1.9%,x,-3.1%,x
COc1ccc(C(=O)NC(=S)Nc2ccccc2N2CCOCC2)cc1Br,-2.0,u,2.3%,i,-1.4%,16.4µM*
c1cc2c(cc1Cc1cncc(Cc3ccc4c(c3)OCO4)c1)OCO2,x,x,x,i,x,i
Cc1cc2cc(C=C(C#N)C#N)c(Cl)nc2cc1C,-15.7,18.4µM*,109.6%,i,u,i
CCN1C/C(=C/c2ccc(N3CCOCC3)cc2)C(=O)/C(=C/c2ccc(N3CCOCC3)cc2)C1,-7.8,23.1µM*,-20.6%,u,16.4µM*,18.4µM*
Cc1onc(-c2ccccc2Cl)c1C(=O)NCc1cccnc1,-4.1,11.6%,-1.9%,i,4.7%,i
Cc1cc(/C=N/NC(=O)c2ccoc2C)cc(C)c1O,x,x,x,i,x,i
CCOc1ccc(-c2cn3c(n2)sc2cc(C(=O)NCCCN4CCCCCC4)ccc23)cc1,x,x,x,i,x,u
CCCCc1c(-c2cccc(Br)c2)ncn1CCc1ccccc1OC,x,x,x,u,x,10.3µM*
CC(C)OCCCn1c(SCC(N)=O)nc2c(sc3ccccc32)c1=O,x,x,x,i,x,i
Cc1ccc(C(C[N+](=O)[O-])c2c(-c3ccccc3O)[nH][nH]c2=O)cc1 (configuration not stated),-14.6,11.6µM*,-6.2%,u,14.6µM*,u
N#Cc1c(NC(=O)CSc2ccccn2)oc(-c2ccccc2)c1-c1ccccc1,-5.0,20.6µM*,-2.5%,i,10.4%,i
